PubChem BioAssay (NCATS)
Inconclusive results are not listed. A number with no mark means an inactive call. Calls of active or inactive are those of the source. Calls follow the shape of the dose curve; as a rule, active = well fitted inhibition curve with a large enough effect; inconclusive = small, poorly fitted or top-dose-only effect; inactive = no such curve, though single readings can be large or run the other way.

Biological target: Cytochrome P450 2C9 (Homo sapiens) (UniProt P11712)
Test: qHTS Assay for Inhibitors and Substrates of Cytochrome P450 2C9 (AID 883); also: nearly all actives have a fitted effect of over 60% in size
Conditions: recombinant CYP2C9, luciferin-H luminescence, 60 min; series mostly up to 57.1 µM; activity change, negative = inhibition: at the top concentration
Procedure: NIH Molecular Libraries Screening Centers Network [MLSCN] NIH Chemical Genomics Center [NCGC] MLSCN Grant: None NCGC Assay Overview: The P450 gene superfamily is involved in the metabolism and clearance of xenobiotics. This assay used human CYP2C9 to measure the hydroxylation of deoxyluciferin (Luciferin-H; P450 Glo-Buffer) to luciferin. The luciferin is then measured by luminescence after the addition of a luciferase detection reagent. Luciferin-H concentration in the assay was equal to its Michaelis constant KM for CYP2C9. Inhibitors and some substrates limit the production of luciferin, and decrease measured luminescence.
NCGC Assay Protocol Summary: Two uL of enzyme and substrate mix (final concentrations: 10nM CYP2C9, 100uM Luciferin-H, 25mM KPO4) were dispensed into a white, solid bottom 1536-well microtiter plate. 23nL of compound was transferred by a pin tool. The plate was incubated at 37C for 10 min. Two uL of an NADPH regeneration solution (Promega supplied reagent) was dispensed and the reaction was allowed to continue for 60 min at 37C. Then the reaction was stopped by reconstituted P450 Glo-Buffer. After another 20 min of incubation the plate was read on the ViewLux (Perkin Elmer) at 60 sec exposure and 2x2 binning. This protocol was carried out with Promega-Glo reagents and further information can be found at http://www.promega.com/tbs/tb325/tb325.pdf. Data were normalized to the to AC100 inhibition (57uM sulphaphenazole). Keywords: P450, CYP2C9, Luciferase, MLSMR, MLSCN, NIH Roadmap, qHTS, NCGC
% is scaled to controls: 0 for no effect and ±100 for the full control effect; potency is read from the fitted curve at half-maximal effect.

Cytochrome P450 2C9 (Homo sapiens), sequence (P11712 whole entry, looked up): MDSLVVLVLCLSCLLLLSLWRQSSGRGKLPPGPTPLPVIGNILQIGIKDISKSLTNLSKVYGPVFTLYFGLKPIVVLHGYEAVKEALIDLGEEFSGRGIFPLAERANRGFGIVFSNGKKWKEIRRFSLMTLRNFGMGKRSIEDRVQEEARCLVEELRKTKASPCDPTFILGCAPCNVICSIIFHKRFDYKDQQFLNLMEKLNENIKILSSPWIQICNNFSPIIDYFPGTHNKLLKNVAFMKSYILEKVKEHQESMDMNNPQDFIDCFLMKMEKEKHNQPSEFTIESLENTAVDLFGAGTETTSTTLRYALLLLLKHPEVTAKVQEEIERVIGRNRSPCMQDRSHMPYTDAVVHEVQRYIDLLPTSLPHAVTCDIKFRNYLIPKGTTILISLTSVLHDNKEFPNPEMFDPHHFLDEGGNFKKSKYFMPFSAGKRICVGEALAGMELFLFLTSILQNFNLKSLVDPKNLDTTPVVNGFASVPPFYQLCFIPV

SMILES | Potency | activity change, negative = inhibition
O=C(c1cnccn1)N1CCC[C@@]2(CCN(c3cccc(-c4ccccc4)c3)C2)C1 | 7940 nM (active) | 
COc1cc2cc(Oc3ccc4ccc(=O)oc4c3)c(=O)oc2cc1O |  | -3.13%
COc1ccc(CNc2cc(-c3cccc(NS(C)(=O)=O)c3)ncn2)c(OC)c1 |  | 30.9% [at 2.29 µM]
COCCn1c(=O)c(-c2ccccc2)nc2cnc(Oc3cccc(Cl)c3)nc21 | 501 nM (active) | 
Cn1cc(-c2nc3cnc(N4CCNCC4)nc3n(C3CC3)c2=O)c2ccccc21 | 3980 nM (active) | 
COc1ccc(-c2oc3ccc(C)cc3c(=O)c2O)cc1OC |  | 8.41%
COc1ccc2[nH]cc(CCNc3ncnc4ccc(-c5ccccc5OC)cc34)c2c1 | 251 nM (active) | 
COc1ccc(-c2nc3cnc(Oc4cccc(Cl)c4)nc3n(C[C@H]3CCCO3)c2=O)cc1 | 5010 nM (active) | 
CCCCN1CCC(COC(=O)c2cc(Cl)c(N)c3c2OCCO3)CC1 |  | 36.1%
COc1cccc(Nc2ncc3nc(-c4ccc(F)cc4)c(=O)n(CCC#N)c3n2)c1 |  | 82%
COc1cccc(Cn2c(=O)cnc3cnc(Nc4cccc(OC)c4)nc32)c1 | 2000 nM (active) | 
COCCn1c(=O)c(-c2cccs2)nc2cnc(N3CCNCC3)nc21 | 2000 nM (active) | 
Cc1ccccc1-c1ccc2ncnc(N3CCOCC3)c2c1 |  | -24.2% [at 2.29 µM]
O=c1cc(-c2cccc(O)c2)oc2c(O)c(O)ccc12 | 1580 nM (active) | 
Clc1ccccc1NN(Cc1ccncc1)c1ccccc1Cl | 1580 nM (active) | 
CC(C)=CCc1c(O)cc(O)c2c1O[C@H](c1ccccc1)CC2=O | 3160 nM (active) | 
O=C1C=C(NCCc2cc(Br)c(O)c(Br)c2)C(=O)c2ncccc21 | 1580 nM (active) | 
COCCn1c(=O)c(-c2cccs2)nc2cnc(Oc3ccccc3)nc21 | 3980 nM (active) | 
c1ccc(NN(Cc2cnccn2)c2ccccc2)cc1 | 3160 nM (active) | 
COc1ccc2[nH]cc(CCNc3ncncc3-c3ccccc3Cl)c2c1 | 199 nM (active) | 
CN1CCN(c2ncc3nc(-c4cn(C)c5ccccc45)c(=O)n(C[C@H]4CCCO4)c3n2)CC1 |  | 26.1%
N#CCCn1c(=O)c(-c2ccc(Cl)cc2)nc2cnc(N3CCOCC3)nc21 |  | 39.2%
O=c1cc(-c2ccc(O)c(O)c2)oc2cc(O[C@@H]3O[C@@H](CO)[C@@H](O)[C@@H](O)[C@H]3O)cc(O)c12 |  | -30%
O=c1c(-c2ccccc2)nc2cnc(N3CCOCC3)nc2n1CCc1ccccc1 | 7940 nM (active) | 
CCNc1ncc2nc(CCc3ccccc3)c(=O)n(CCC#N)c2n1 | 6310 nM (active) | 
COc1cccc(-c2nc(N(C)C)c3ccccc3n2)c1 |  | 45.3% [at 2.29 µM]
O=c1ccc2cc3ccoc3cc2o1 | 7940 nM (active) | 
COc1ccc2[nH]cc(CCNc3ncncc3-c3ccccc3OC)c2c1 | 251 nM (active) | 
COc1cc2cc3c4c(cc(OC)c(OC)c4c2cc1OC)CCN3C | 794 nM (active) | 
COc1ccc2[nH]cc(CCNc3ncnc4ccc(-c5cccc(C#N)c5)cc34)c2c1 | 63.1 nM (active) | 
